# Measurements from PubChem BioAssay (NCATS).
# Values without a mark were called inactive. Results filed as inconclusive are left out. Entries that show only a call come without a potency. Active and inactive are the calls of the source. Calls follow the shape of the dose curve; as a rule, active = well fitted curve in the direction sought with a large enough effect; inconclusive = small, poorly fitted or top-dose-only effect, or another doubt; inactive = no such curve, though single readings can be large; an effect the other way counts as inactive or inconclusive. Where a SMILES comes first, the peptide text is derived from it.
# Legend:
# [1] = Primary fluorescence-based thiol-reactive (MSTI) qHTS assay for identification of artifact compounds. (AID 1845221); also: nearly all actives have a fitted effect of over 65% in size; also: potency is read from the fitted curve at half-maximal effect;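 as to activity change, negative = thiol reactive: series mostly up to about 54 µM; thiol-reactive compounds lower the probe fluorescence signal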
# In short: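 One-hour, room-temperature, dark incubation of compound with 4 uM MSTI in PBS (pH 7.4, 2% DMSO) precedes a fluorescence read at 525 nm excitation, 598 nm emission; Hill-equation fitting yields concentration-response values.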
# [2] = tested on: Nanoluciferase (engineered Oplophorus gracilirostris luciferase); assay: Primary Nanoluciferase (NLuc) qHTS assay for identification of artifact compounds. (AID 1845222); also: potency is read from the fitted curve at half-maximal effect;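 as to activity, negative = inhibition: NLuc secreted into diluted conditioned medium of S16 cells; series mostly up to about 54 µM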
# In short: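 S16 cell supernatant NLuc, 1:55; cpds qHTS; 15 min RT dark; Nano-Glo substrate 1:100, 5 min; luminescence; Hill fit of % inhibition.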
# [3] = Primary redox qHTS assay for identification of artifact compounds. (AID 1845223)
# In short: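 Amplex Red (25 uM) and HRP (250 mU/mL) in HBSS, with compounds for 15 min, then 250 uM DTT for 30 min, room temperature, dark. Fluorescence 525/598 nm read; normalized to DMSO and 10 uM DA3003; Hill fit.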
structure (smiles),measurement,setting,value
COc1ccc(CC(NC(C)=O)C(=O)O)cc1 (configuration not stated),Potency,[1],4.74 µM (active)
same,Potency,[2],inactive
COc1cc(C)c(C(=O)OC2C(C)OC(OC3CCC(C)C4C3C=C(C)C3/C(C)=C\CC/C(C)=C/C5(C)C=C(C(=O)O)C(C)CC56OC(=O)/C(=C(\O)C34C)C6=O)C(O)C2O)c(OC)c1 (configuration not stated),"activity change, negative = thiol reactive",[1],142% [at 11.5 µM]
same,"activity, negative = inhibition",[2],4.78% [at 11.6 µM]
Cc1ncc([N+](=O)[O-])n1C[C@H](O)CN1CCOCC1,Potency,[1],inactive
same,Potency,[2],inactive
CCOC(=O)C1=C(N)Oc2ccc(Cl)cc2C1C(C#N)C(=O)OCC (configuration not stated),Potency,[1],inactive
same,Potency,[2],inactive
CC1C2=CC(=O)OC2(O)CC2C1C(O)CC1C(C)(CO)CCCC21C (configuration not stated),Potency,[1],inactive
same,Potency,[2],inactive
CC(C/C=C/C(C)(C)O)C1CCC(C)(O)C(O)C1 (configuration not stated),Potency,[1],inactive
same,Potency,[2],inactive
CC1=CC(=O)C2C(C)(C)CCC[C@]2(C)[C@H]1CC[C@H](C)CC(=O)O (some centres not stated),Potency,[1],inactive
same,Potency,[2],inactive
CC1=C(C)C(=O)OC(C(C)C2C(O)CC3C4C5OC5C5(O)CC(OC6OC(CO)C(OC7OC(C)C(O)C(O)C7O)C(O)C6O)CC(O)C5(C)C4CCC32C)C1 (configuration not stated),Potency,[1],inactive
same,Potency,[2],inactive
COC(=O)Cn1nc(-c2cccc(OC)c2)c2ccccc21,Potency,[1],inactive
same,Potency,[2],inactive
CCCCS(=O)(=O)NC(Cc1ccc(OCCCCC2CCNCC2)cc1)C(=O)O (configuration not stated),Potency,[1],inactive
same,Potency,[2],inactive
COc1cc(C(=O)OCC2=CCC3C(C(=O)O)=COC(O[C@@H]4O[C@H](CO)[C@@H](O)[C@H](O)[C@H]4O)C23)ccc1O (some centres not stated),Potency,[1],11.6 µM (active)
same,Potency,[2],inactive
CC1=C[C@H]2[C@@H](CC1=O)[C@H](C)C[C@H](O)[C@H]2C(C)C,Potency,[1],inactive
same,Potency,[2],inactive
same,Potency,[3],inactive
C=C(COC(=O)CC(C)C)C1Cc2cc(C(C)=O)ccc2O1 (configuration not stated),Potency,[1],inactive
same,Potency,[2],inactive
C=C1CC2C3(C)C=CC(=O)OC(C)(C)C3CC(OC(C)=O)C2(C)C2C(=O)OC(C)C(=O)C12C (configuration not stated),Potency,[1],inactive
same,Potency,[2],inactive
same,Potency,[3],inactive
CC(=O)O[C@@H](C[C@@H]1C=C(C)C(=O)O1)[C@H](C)[C@H]1CCC2[C@@]3(C)CC[C@H](O[C@@H]4O[C@H](CO)[C@@H](O)[C@H](O)[C@H]4O[C@@H]4O[C@@H](C)[C@H](O)[C@@H](O)[C@H]4O)C(C)(C)C3CC[C@@]2(C)[C@@]12COC(=O)C2 (some centres not stated),"activity change, negative = thiol reactive",[1],32.4% [at 11.5 µM]
same,"activity, negative = inhibition",[2],-4.12% [at 11.6 µM]
CNc1nc(C)nc(N[C@H]2CCC[C@@H](C(=O)NCc3ccc(C#N)cc3C(F)(F)F)C2)n1,Potency,[1],inactive
same,Potency,[2],inactive
CCC(=O)OCC(=O)[C@@]1(OC(=O)CC)[C@@H](C)C[C@H]2[C@@H]3CCC4=CC(=O)C=C[C@]4(C)[C@@]3(F)[C@@H](O)C[C@@]21C,Potency,[1],inactive
same,Potency,[2],inactive
CC(=O)NC(Cc1ccccc1)C(=O)NC(C(=O)O)C(C)C (stereo not drawn) (Ac-Phe-Val-OH; configuration not given here),Potency,[1],inactive
same,Potency,[2],inactive
CC(=O)OC1CC(=O)C2(C)C3CC4=C(OC(C)CC4=O)OC3(C)CCC2C1(C)C (configuration not stated),Potency,[1],11.6 µM (active)
same,Potency,[2],inactive
O=C(Cc1ccc(Cl)cc1)Nc1cnccc1C(=O)O,Potency,[1],inactive
same,Potency,[2],9.53 µM (active)
same,Potency,[3],inactive
CC(C)[C@](O)(c1ccc2cc(OC(F)F)c(OC(F)F)cc2c1)c1cn[nH]n1,Potency,[1],inactive
same,Potency,[2],inactive
CCc1cc(CC[C@]2(C3CCCC3)CC(O)=C(Cc3nc4nc(C)cc(C)n4n3)C(=O)O2)cc(CC)n1,Potency,[1],inactive
same,Potency,[2],inactive
COC(=O)C(CC1(O)c2ccccc2N2C(=O)C(CC(C)C)NC21)n1cnc2ccccc2c1=O (configuration not stated),Potency,[1],inactive
same,Potency,[2],inactive
CCN(CCN(C)C)C(=O)CNCc1cc(C(N)=O)ccn1,Potency,[1],inactive
same,Potency,[2],inactive
same,Potency,[3],inactive
CC/C=C\C(O)C(O)C1=C(C)C(=O)C2(O1)C(=O)NC(OC)(C(=O)c1ccccc1)C2O (configuration not stated),Potency,[1],4.62 µM (active)
same,Potency,[2],inactive
N#Cc1ccc(C2CCCc3cncn32)cc1 (configuration not stated),Potency,[1],inactive
same,Potency,[2],inactive
same,Potency,[3],inactive
